The results in this text go back to PubChem BioAssay.

Molecules are shown by their SMILES. Values without a mark were called inactive. For some of these results: Measured potencies and affinities stand elsewhere. The source made the active and inactive calls. Unless noted, no rule for the calls is given here.

Assay [1] is described as follows: antimalarial activity against Dd2 strain (AID 2302;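 active = growth inhibition above 50% at the single 2 µM test dose, taken to imply half-maximal potency below 2 µM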;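 also: 0% = DMSO untreated growth and 100% = chloroquine plus artemisinin killed control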). The settings on record: P. falciparum Dd2 in RBCs, LDH growth readout, 72 h; at 2 µM; hits give high values.
Assay [2] can be described thus: human hepatoma cell viability loss – ATP luminescence, cytotoxicity control for P. falciparum antimalarial project, primary screen (AID 2303;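 active = inhibition above 50%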;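 also: 0% = DMSO wells and 100% = digitonin-killed cells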). The following applies: HepG2 viability, 24-48 h, at 10 µM, hits give high values.
The target of assay [3] is L-lactate dehydrogenase (Plasmodium falciparum (isolate CDC / Honduras)) (UniProt Q27743). Put plainly: PfLDH activity inhibition – cell lysate, 3D7 strain, counter-screen for P. falciparum growth inhibition project (AID 2304).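 Also: 0% = vehicle and 100% = reference inhibitor.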 The settings on record: P. falciparum 3D7 crude extract, LDH APAD/NBT absorbance; at 2 µM; hits give high values.
Assay [4] in a line: inhibition of 3D7 malaria parasite growth – strain 3D7 (AID 2306).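 Also: 0% = DMSO wells and 100% = chloroquine plus artemisinin control wells.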 The following applies: P. falciparum 3D7 erythrocytic growth, LDH absorbance, 72 h; at 2 µM; hits give high values.
Assay [5] concerns the target Calcium-dependent protein kinase 1 (Plasmodium falciparum (isolate 3D7)) (UniProt P62344). Put plainly: PfCDPK1 kinase inhibitors, biochemical, TCAMS library (AID 1159585; cut-off not given, nearly all actives have IC50 up to about 0.98 µM;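 also: inhibitors leave more ATP so luminescence rises with inhibition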). The settings on record: recombinant PfCDPK1, Kinase-Glo ATP depletion luminescence.
The target of assay [6] is Plasmodium falciparum protein kinase 6 (PK6, PF3D7_1337100) (UniProt Q8IDW1). Put plainly: PfPK6 kinase inhibitors, biochemical, TCAMS library (AID 1159586). The settings on record: recombinant PfPK6, Kinase-Glo ATP depletion luminescence.
Assay [7] addresses Protein kinase 7 (PK7), Plasmodium falciparum 3D7 (PF3D7_0213400) (UniProt Q7YTF7). Briefly: inhibition of Plasmodium PK7 catalytic activity – biochemical, TCAMS antimalarial set, Kinase-Glo luminescence (AID 1159587). The following applies: recombinant PfPK7, Kinase-Glo ATP depletion luminescence.
For assay [8], the target named is Calcium-dependent protein kinase 4 (Plasmodium falciparum (isolate 3D7)) (UniProt Q8IBS5). Put plainly: PfCDPK4 kinase inhibitors, biochemical, TCAMS library (AID 1159588; cut-off not given, nearly all actives have IC50 up to about 0.91 µM). The settings on record: recombinant PfCDPK4, Kinase-Glo ATP depletion luminescence.
Calcium-dependent protein kinase 4 (Plasmodium falciparum (isolate 3D7)), sequence (Q8IBS5 whole entry, looked up): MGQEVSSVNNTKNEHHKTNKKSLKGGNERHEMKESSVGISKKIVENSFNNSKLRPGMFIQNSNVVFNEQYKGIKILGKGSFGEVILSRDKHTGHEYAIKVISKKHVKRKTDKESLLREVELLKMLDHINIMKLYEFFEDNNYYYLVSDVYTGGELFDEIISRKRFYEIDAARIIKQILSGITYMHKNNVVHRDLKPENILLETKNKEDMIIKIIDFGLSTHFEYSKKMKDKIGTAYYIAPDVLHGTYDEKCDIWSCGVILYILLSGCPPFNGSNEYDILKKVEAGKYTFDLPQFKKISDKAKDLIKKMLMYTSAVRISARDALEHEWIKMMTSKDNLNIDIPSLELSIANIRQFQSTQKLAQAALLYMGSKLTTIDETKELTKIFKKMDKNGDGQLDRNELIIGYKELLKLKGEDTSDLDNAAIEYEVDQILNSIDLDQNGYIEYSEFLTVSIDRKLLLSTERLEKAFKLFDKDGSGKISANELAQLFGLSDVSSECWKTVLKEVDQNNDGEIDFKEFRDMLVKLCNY

Calcium-dependent protein kinase 1 (Plasmodium falciparum (isolate 3D7)), sequence (P62344 whole entry, looked up): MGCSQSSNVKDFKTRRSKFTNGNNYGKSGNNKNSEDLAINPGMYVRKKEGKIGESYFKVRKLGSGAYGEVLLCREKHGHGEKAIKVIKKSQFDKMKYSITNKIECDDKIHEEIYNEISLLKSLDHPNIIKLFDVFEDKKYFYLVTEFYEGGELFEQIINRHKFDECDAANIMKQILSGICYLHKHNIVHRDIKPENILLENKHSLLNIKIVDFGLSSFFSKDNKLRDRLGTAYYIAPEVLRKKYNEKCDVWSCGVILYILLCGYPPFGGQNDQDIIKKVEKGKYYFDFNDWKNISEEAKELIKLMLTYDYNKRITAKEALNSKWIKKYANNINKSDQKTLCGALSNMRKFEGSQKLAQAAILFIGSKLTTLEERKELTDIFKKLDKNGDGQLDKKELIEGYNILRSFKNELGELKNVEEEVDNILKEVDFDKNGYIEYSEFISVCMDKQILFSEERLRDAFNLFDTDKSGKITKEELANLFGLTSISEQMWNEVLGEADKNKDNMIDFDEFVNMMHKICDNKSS
L-lactate dehydrogenase (Plasmodium falciparum (isolate CDC / Honduras)), sequence (Q27743 whole entry, looked up): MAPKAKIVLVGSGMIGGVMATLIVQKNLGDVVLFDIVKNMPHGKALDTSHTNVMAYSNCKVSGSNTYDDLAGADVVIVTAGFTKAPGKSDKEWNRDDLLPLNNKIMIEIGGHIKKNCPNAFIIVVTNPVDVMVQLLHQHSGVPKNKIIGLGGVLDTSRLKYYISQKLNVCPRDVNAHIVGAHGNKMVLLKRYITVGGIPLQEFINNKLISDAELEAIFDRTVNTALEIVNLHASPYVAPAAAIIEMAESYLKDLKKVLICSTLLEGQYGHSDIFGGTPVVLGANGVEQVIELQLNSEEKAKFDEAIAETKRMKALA
Protein kinase 7 (PK7), Plasmodium falciparum 3D7 (PF3D7_0213400), sequence (Q7YTF7 1-343): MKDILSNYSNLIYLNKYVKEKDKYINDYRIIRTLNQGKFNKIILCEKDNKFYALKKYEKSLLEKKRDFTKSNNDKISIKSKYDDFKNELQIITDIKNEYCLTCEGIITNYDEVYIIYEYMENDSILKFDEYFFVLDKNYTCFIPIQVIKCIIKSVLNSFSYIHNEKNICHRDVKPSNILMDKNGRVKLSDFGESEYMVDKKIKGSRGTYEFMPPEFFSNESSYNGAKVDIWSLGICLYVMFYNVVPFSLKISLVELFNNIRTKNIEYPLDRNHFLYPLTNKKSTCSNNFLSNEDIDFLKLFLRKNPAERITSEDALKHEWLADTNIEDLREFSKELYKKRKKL
Plasmodium falciparum protein kinase 6 (PK6, PF3D7_1337100), sequence (Q8IDW1 1-305): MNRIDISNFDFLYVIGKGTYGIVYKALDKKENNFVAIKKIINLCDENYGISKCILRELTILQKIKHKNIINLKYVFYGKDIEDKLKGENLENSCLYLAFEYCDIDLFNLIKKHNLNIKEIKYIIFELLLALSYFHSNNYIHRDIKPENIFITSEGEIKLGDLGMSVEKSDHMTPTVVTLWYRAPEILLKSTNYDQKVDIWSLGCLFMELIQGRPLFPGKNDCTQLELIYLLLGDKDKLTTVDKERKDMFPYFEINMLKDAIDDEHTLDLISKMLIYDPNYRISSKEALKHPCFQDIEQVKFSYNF

With `O=C(N[C@H]1CCN(Cc2ccc(OC3CCN(Cc4ccccc4)CC3)c(Br)c2)C1)c1ccc(Cl)c(Cl)c1`, the growth inhibition was 30% in assay [1] and 100% (active) in assay [4]. Also, the values for the inhibition in assay [2] and in assay [3] were 55% (active) and -1%, respectively. The result in assay [5], in assay [6], in assay [7] and in assay [8] was inactive.
For `CC(C)[C@H](NCC(=O)c1ccccc1)C(=O)O`, the growth inhibition in assay [1] was 0%; in assay [4] it was 99% (active). The figures for the inhibition in assay [2] and in assay [3] were 6% and -3%, respectively. Further, the result in assay [5], in assay [6], in assay [7] and in assay [8] was inactive.
Take `COc1cccc(CNC[C@@H](O)[C@H](Cc2ccccc2)NC(=O)c2cc(OC(C)C)cc(N3CCCCS3(=O)=O)c2)c1`: the growth inhibition is 49% in assay [1] and 95% (active) in assay [4]. Besides, the inhibition in assay [2] is 8%; in assay [3] it was 5%. Further, the result in assay [5], in assay [6], in assay [7] and in assay [8] was inactive.
Turning to `O=C(C=Cc1ccc(Cl)c(Cl)c1)NCCCCCN1CCCC(CCCNC(=O)[C@@H]2C[C@H]2c2ccccc2)C1` (stereo not given in full), the results for the growth inhibition in assay [1] and in assay [4] were 5% and 85% (active), respectively. Moreover, the inhibition was 48% in assay [2] and -1% in assay [3]. Further, the result in assay [5], in assay [6], in assay [7] and in assay [8] was inactive.
Consider `O=C(c1csc(-c2cccnc2)n1)N1CCc2cc3nccc(N4CCN5CCC[C@H]5C4)c3cc21`, for which the growth inhibition was 78% (active) in assay [1] and 97% (active) in assay [4]. Further, the inhibition in assay [2] is -7%; in assay [3], -3%. In addition, the result in assay [5], in assay [6], in assay [7] and in assay [8] was inactive.
`COc1cc(Nc2nc(N)n(C(=O)c3ccc4c(c3)OCO4)n2)cc(OC)c1OC`: the growth inhibition in assay [1] was 40%; in assay [4] it was 90% (active). Also, the inhibition in assay [2] was 60% (active); in assay [3] it was 1%. For the same molecule, the outcome in assay [5], in assay [6], in assay [7] and in assay [8] was inactive.
On to `CC(C)(Oc1ccc(Cl)cc1)C(=O)NCCC1CCN(CCCCCNC(=O)/C=C/c2ccc(Cl)c(Cl)c2)CC1`, for which the growth inhibition in assay [1] is 37%; in assay [4], 87% (active). Also, the inhibition was 73% (active) in assay [2] and -1% in assay [3]. Besides, the result in assay [5], in assay [6], in assay [7] and in assay [8] was inactive.
As to `COc1cc(-c2nc3ccc(N4CCN(C)CC4)cc3[nH]2)cc(OC)c1OC`, the growth inhibition in assay [1] was 15%; in assay [4], 87% (active). For the same molecule, the inhibition in assay [2] was 6%; in assay [3], 0%. The result in assay [5], in assay [6], in assay [7] and in assay [8] was inactive.
In the case of `COc1ccccc1N(C)CCNc1cc(C)nc(Nc2ccc(C)cc2)n1`, the growth inhibition in assay [1] was 25%; in assay [4], 93% (active). For the same molecule, the inhibition in assay [2] is 9%; in assay [3] it was 0%. The result in assay [5], in assay [6], in assay [7] and in assay [8] was inactive.
As to `Cc1nc(-c2ccc(-c3ccc(NC(=O)c4coc5ccc(N6C[C@@H](C)N(C)[C@@H](C)C6)cc45)cc3)c(C)c2)no1`, the growth inhibition in assay [1] was 46%; in assay [4] it was 96% (active). Besides, the inhibition is 21% in assay [2] and 1% in assay [3]. In addition, the result in assay [5], in assay [6], in assay [7] and in assay [8] was inactive.
In the case of `CCOc1ccc(C2CCN(CCN3CCC(NC(=O)c4ccc(-c5ccc(C(F)(F)F)cc5)cc4)CC3)CC2)c(OCC2CC2)c1`, the growth inhibition in assay [1] was 65% (active); in assay [4], 99% (active). Moreover, the inhibition was 13% in assay [2] and -9% in assay [3]. Further, the result in assay [5], in assay [6], in assay [7] and in assay [8] was inactive.
As to `NC1CCN(Cc2cccc(-c3ccc(-c4nc5ccc(C(F)(F)F)cc5[nH]4)cc3)c2)C1` (stereo not given), the growth inhibition in assay [1] is 97% (active); in assay [4], 99% (active). The inhibition in assay [2] is 21%; in assay [3], -9%. For the same molecule, the outcome in assay [5], in assay [6], in assay [7] and in assay [8] was inactive.
Turning to `CCCN(CCC)CCCN(CCCN(CCC)CCC)c1cc(C)nc(Nc2ccc3cc(Br)ccc3c2)n1`, the growth inhibition in assay [1] is 99% (active); in assay [4] it was 98% (active). In addition, the inhibition in assay [2] is 99% (active); in assay [3] it was 1%. Moreover, the result in assay [5], in assay [6], in assay [7] and in assay [8] was inactive.
As to `CCn1ccc2c(N3CCCC3=O)cc(C(=O)N[C@@H](Cc3ccccc3)[C@H](O)CNC3CCCCC3)cc21`, the growth inhibition was 98% (active) in assay [1] and 99% (active) in assay [4]. Also, the inhibition is 12% in assay [2] and 2% in assay [3]. The outcome in assay [5], in assay [6], in assay [7] and in assay [8] was inactive.
As for `CCc1ccc(CN2CCC(CNC(=O)c3cc(-c4ccccc4F)cs3)C2)cc1` (stereo not given), the figures for the growth inhibition in assay [1] and in assay [4] were 3% and 100% (active), respectively. Moreover, the inhibition in assay [2] is 29%; in assay [3] it was -2%. The outcome in assay [5], in assay [6], in assay [7] and in assay [8] was inactive.
As for `N#Cc1ccc(NC(=O)c2ccc(Cc3ccc4c(c3)CCN(C3CCC3)CC4)cn2)cc1`, the growth inhibition in assay [1] was 2%; in assay [4], 91% (active). The figures for the inhibition in assay [2] and in assay [3] were 66% (active) and -4%, respectively. Besides, the outcome in assay [5], in assay [6], in assay [7] and in assay [8] was inactive.
Turning to `CN(CCCN(C)c1cc(NC(=O)c2cccc(F)c2)ccn1)Cc1cccc(O)c1`, the growth inhibition in assay [1] was 4%; in assay [4] it was 92% (active). For the same molecule, the inhibition was -3% in assay [2] and -1% in assay [3]. For the same molecule, the outcome in assay [5], in assay [6], in assay [7] and in assay [8] was inactive.
Turning to `COc1ccc2nccc([C@@H](O)CN3CCC(NC(=O)C(c4cc5ccccc5o4)N4CCN(Cc5ccccc5)CC4)CC3)c2c1` (stereo not given in full), the growth inhibition in assay [1] was 75% (active); in assay [4], 91% (active). The inhibition in assay [2] is 30%; in assay [3], -5%. The outcome in assay [5], in assay [6], in assay [7] and in assay [8] was inactive.
As for `CCOC(=O)NC1=NC(C)(C)N(OCc2ccc(Cl)c(Cl)c2)C(N)=N1`, the values for the growth inhibition in assay [1] and in assay [4] were 90% (active) and 96% (active), respectively. Besides, the results for the inhibition in assay [2] and in assay [3] were 66% (active) and -5%, respectively. Besides, the outcome in assay [5], in assay [6], in assay [7] and in assay [8] was inactive.
For the molecule `Cn1cncc1C(=O)Nc1ccc(-c2cccc(-c3nc4ccc(F)cc4[nH]3)c2)cc1`, the growth inhibition was 23% in assay [1] and 102% (active) in assay [4]. The inhibition in assay [2] is 5%; in assay [3], 2%. In addition, the result in assay [5], in assay [6], in assay [7] and in assay [8] was inactive.
